Experimental data reported in PubChem BioAssay.
Results with a measured potency or affinity are listed apart. Values without a mark were called inactive. Activity calls are given as the source filed them. No rule for the calls is given here.

Legend:
[1] = A549 cell cytotoxicity, dose response, cytotoxicity control, plate reader, cherry-pick, antagonist series (AID 743412); settings: series mostly up to 26 µM
[2] = toxicity toward HepG2 liver cells – cell-based, plate reader, cherry-pick, antagonist series, cytotoxicity control, dose response (AID 743416); settings: series mostly up to 26 µM
[3] = target: Melanocortin receptor 4 (Homo sapiens) (UniProt P32245); experiment: blockade of melanocortin 4 receptor signaling – cell-based, plate reader, cherry pick, counter-screen for LGR2 antagonist project, dose response (AID 743444); settings: MC4R-expressing cells, antagonist mode; series mostly up to 35 µM

Compound | outcome [1] | outcome [2] | outcome [3]
O=C(Nc1cccc(C(=O)O)c1)Nc1ccccc1Cl | inactive | inactive | 
C[C@H](CO)N1C[C@H](C)[C@H](CN(C)C(=O)Nc2ccc(F)cc2)OCCCC[C@H](C)Oc2ccc(NC(=O)NC3CCCCC3)cc2C1=O | inactive | inactive | inactive
Cc1cccn2c(CNCC3(c4ccccc4)CCCC3)c(C(=O)N3CCOCC3)nc12 | inactive | inactive | inactive
CCOC(=O)C(C)N1c2cccc3cccc(c23)S1(=O)=O (centres undefined) | inactive | inactive | inactive
O=C(CC1CS(=O)(=O)CC1CC(=O)Nc1ccc2c(c1)OCCO2)Nc1ccc2c(c1)OCCO2 (centres undefined) | inactive | inactive | inactive
CSc1ccc(NC(=O)Nc2cc(C)ccn2)cc1 | inactive | inactive | 
Nc1c(C(=O)Nc2cccc(C(=O)O)c2)sc2nc3c(cc12)CCCC3 | inactive | inactive | 
C[C@H]1CCCCO[C@H](CN(C)C(=O)Nc2cccc3ccccc23)[C@@H](C)CN([C@@H](C)CO)C(=O)c2cc(NS(=O)(=O)c3cn(C)cn3)ccc2O1 | inactive | inactive | inactive
COc1ccc(OCC(=O)Nc2nccs2)cc1 | inactive | inactive | 
O=C(O)c1cccc(Nc2ccnc(Nc3cccc(C(=O)O)c3)n2)c1 | inactive | inactive | 
C[C@@H]1CN([C@@H](C)CO)C(=O)c2cc(NS(=O)(=O)c3ccc(F)cc3)ccc2O[C@H]1CN(C)Cc1ccc(-c2ccccc2)cc1 | inactive | inactive | 
COc1cccc(-c2cc(C(=O)N3CCCCCC3)no2)c1 | inactive | inactive | 
COc1ccc(S(=O)(=O)Nc2ccc3c(c2)C(=O)N([C@H](C)CO)C[C@H](C)[C@H](CN(C)S(=O)(=O)c2ccc(F)cc2)OCCCC[C@@H](C)O3)cc1 | inactive | inactive | inactive
O=C(c1cc(-c2ccc(Cl)cc2Cl)on1)N1CCOCC1 | inactive | inactive | 
C[C@H](CO)N1C[C@H](C)[C@H](CN(C)C(=O)Nc2ccc(F)cc2)OCCCC[C@H](C)Oc2ccc(NC(=O)C3CCCCC3)cc2C1=O | inactive | inactive | 
O=C(C[C@H]1CC[C@H](NS(=O)(=O)c2cccc(F)c2)[C@@H](CO)O1)N1CCCCC1 | inactive | inactive | inactive
O=C(Nc1cc(S(=O)(=O)Nc2ccccc2Cl)ccc1O)c1ccc(F)cc1F | inactive | inactive | inactive
CC(C)(C)NC(=O)c1cccc(NC(=O)c2ccc3c(c2)C(=O)N(C(C)(C)C)C3=O)c1 | inactive | inactive | inactive
Cc1ccc(NC(=O)c2ncn(CC(=O)NCc3ccc4[nH]ccc4c3)n2)cc1C | inactive | inactive | inactive
CCn1cc(S(=O)(=O)Nc2cccnc2)cn1 | inactive | inactive | inactive
CO[C@H]1CN(C)C(=O)c2ccc(NC(=O)C3CC3)cc2OC[C@@H](C)N(C(=O)Cc2ccccn2)C[C@H]1C | inactive | inactive | inactive
COc1ccccc1C=NNC(=O)c1ccncc1 | inactive | inactive | inactive

Compound | outcome [1] | outcome [2] | outcome [3]
C=CCNc1nc(-c2cc3ccccc3o2)cs1 | inactive | inactive | 
C[C@H](CO)N1C[C@H](C)[C@H](CN(C)Cc2ccccc2)Oc2c(NS(=O)(=O)c3cn(C)cn3)cccc2C1=O | inactive | inactive | inactive
Cc1ccc(-c2nc(-c3ccccn3)no2)cc1[N+](=O)[O-] | inactive | inactive | 
Cn1cnc(S(=O)(=O)N2C[C@@H](O)COC[C@H]3O[C@H](CC(=O)NC4CCCC4)CC[C@@H]32)c1 | inactive | inactive | inactive
O=C(O)c1ccc(Nc2nc3c(s2)CCCC3)cc1 | inactive | inactive | 
CCc1nnc(NC(=O)CSc2nnc3ncccn23)s1 | inactive | inactive | inactive
CC(=O)Nc1cccc(-c2ccnc3c2CC(C(=O)NCc2cccnc2)O3)c1 (centres undefined) | inactive | inactive | inactive
CCCCN(CCCNC(=O)c1ccc2c(c1)NC(=O)CN2C)c1ccccc1 | inactive | inactive | 
O=C(NCCOc1ccccc1)[C@@H]1CCCN1C(=O)c1cccs1 | inactive | inactive | inactive
Cc1noc(C)c1S(=O)(=O)Nc1cccc2c1O[C@H](CN(C)C(=O)Nc1ccc(F)cc1)[C@H](C)CN([C@H](C)CO)C2=O | inactive | inactive | inactive
CO[C@H]1CN(C)C(=O)c2ccc(NC(=O)c3ccc(-c4ccccc4)cc3)cc2OC[C@@H](C)NC[C@@H]1C | inactive | inactive | inactive
Cc1ccc(S(=O)(=O)N2CCCc3nc(-c4ccc(F)cc4)ccc32)cc1 | inactive |  | inactive
Cc1cc(Cl)ccc1OCCCC(=O)Nc1cc(S(=O)(=O)N2CCOCC2)ccc1N1CCOCC1 | inactive | inactive | inactive
O=C(NCc1ccco1)c1cc(NS(=O)(=O)c2cccc([N+](=O)[O-])c2)ccc1O | inactive | inactive | inactive
O=C(c1ccc(F)cc1)N1CC(=O)N2[C@@H](CO)[C@@H](c3ccc(C#CC4CCCC4)cc3)[C@@H]2C1 | inactive | inactive | inactive
CCN(C(=O)COC(=O)C12CC3CC(CC(O)(C3)C1)C2)c1c(N)n(Cc2ccccc2)c(=O)[nH]c1=O | inactive | inactive | inactive
O=S(=O)(Nc1ccc(O)c2ccccc12)c1ccc(OC(F)(F)F)cc1 | inactive |  | inactive
O=C(Cc1ccccc1Cl)Nc1cccnc1 | inactive | inactive | inactive
C[C@H](CO)N1C[C@H](C)[C@H](CN(C)C(=O)Nc2ccc3c(c2)OCO3)OCCCC[C@H](C)Oc2ccc(NC(=O)NC3CCCCC3)cc2C1=O | inactive | inactive | inactive
CC(C)c1ccc(NC(=O)N2CCN(S(=O)(=O)c3ccccc3)CC2)cc1 | inactive | inactive | inactive
Cc1noc(C)c1S(=O)(=O)Nc1ccc2c(c1)C(=O)N([C@H](C)CO)C[C@H](C)[C@H](CN(C)C(=O)Nc1ccc(F)cc1)OCCCC[C@@H](C)O2 | inactive | inactive | inactive
